# Reference: PubChem BioAssay
# Calls of active or inactive are those of the source.
# Tests used:
# [1] = small molecules captured by biotinylated probe aFSTL3 – biochemical, small-molecule microarray, fluorescence 635/667, stem cell growth factor project, primary screen (AID 1064); conditions: higher = more signal;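 further: measures binding of the biotinylated anti-FSTL3 antibody to printed compounds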
# [2] = binders from COS7 lysate, DM2A8 probe, primary screen, torsin A project, cell lysate, small-molecule microarray, fluorescence 635/667 (AID 1065); conditions: higher = more signal, COS7 lysate expressing mutant human TOR1A
# [3] = small molecules captured by biotinylated probe aFGF2 – biochemical, small-molecule microarray, fluorescence 635/667, stem cell growth factor project, primary screen (AID 1067); conditions: higher = more signal;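 further: measures binding of biotinylated aFGF2 protein to printed compounds on slides; z-score merges feature fluorescence and signal-to-noise across triplicate slides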
# [4] = small molecules captured by biotinylated probe aFGF10 – biochemical, small-molecule microarray, fluorescence 635/667, stem cell growth factor project, primary screen (AID 1071); conditions: higher = more signal;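 further: score merges 667 nm spot intensity and signal to noise from triplicate slides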
# [5] = target: Neurogenic locus notch homolog protein 2 (Homo sapiens) (UniProt Q04721); assay: small molecules binding Notch2 protein – biochemical, small-molecule microarray, 635 nm fluorescence, stem cell growth factors, primary screen (AID 1073); conditions: higher = more signal
# [6] = target: Pro-neuregulin-1, membrane-bound isoform (Homo sapiens) (UniProt Q02297); assay: small molecules binding neuregulin-1 protein – biochemical, small-molecule microarray, fluorescence 635/667, psychiatric disease protein project, primary screen (AID 1075); conditions: NRG1 binding, 635 nm fluorescence, higher = more signal;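 further: score combines 667 nm spot fluorescence with signal to noise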
# [7] = test system: Neuregulin-1 EGF-like domain; assay: small molecules binding NRG1 EGF domain – biochemical, small-molecule microarray, 635 nm fluorescence, primary screen (AID 1081); conditions: higher = more signal;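 further: binding of the protein to compounds printed on small-molecule microarray slides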
# [8] = FRG1 expression reporter modulators in myotubes – cell-based, C2C12 myotubes, firefly/Renilla luciferase, luminescence, FRG1 inhibition for FSHD, primary screen (AID 1084); conditions: FRG1 promoter luciferase, higher = more signal, called active from +8 up or from −8 down
# [9] = small molecules captured by biotinylated probe aFST – biochemical, small-molecule microarray, fluorescence 635/667, stem cell growth factor project, primary screen (AID 1086); conditions: higher = more signal;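 further: score merges 667 nm fluorescence with signal-to-noise of each printed compound spot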
# [10] = binders of probe aHhip on microarray, primary screen, stem cell growth factor project, biochemical, small-molecule microarray, fluorescence 635/667 (AID 1087); conditions: higher = more signal;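 further: score merges spot fluorescence at 667nm with spot signal to noise ratio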
# [11] = test system: PRMT1 (protein arginine N-methyltransferase 1); assay: small molecules binding arginine methyltransferase PRMT1 – biochemical, small-molecule microarray, 635 nm fluorescence, primary screen (AID 1088); conditions: higher = more signal;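 further: binding of Prmt1 protein to compounds spotted on small-molecule microarray slides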
# [12] = growth effects on S. cerevisiae YJM789 – YJM789 clinical isolate, OD600, 24 h, basal, primary screen (AID 1089); conditions: higher = more signal, called active from +8 up or from −8 down;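 further: growth of clinical yeast isolate S. cerevisiae YJM 789 seeded 1000 cells per well; test concentration not given here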
# [13] = S. pombe growth modifiers, basal conditions – strain 972, OD600, 24 h, no modulator, primary screen (AID 1090);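 further: basal condition with compound alone and no growth modifier present; test concentration not given here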; conditions: S. pombe 972 growth, higher = more signal, called active from +8 up or from −8 down
# [14] = budding yeast growth modifiers under rapamycin – strain BY4716, OD600, 96 h, primary screen (AID 1091); further: test concentration not given here; conditions: S. cerevisiae BY4716 + rapamycin, higher = more signal, called active from +8 up or from −8 down
# [15] = target: Torsin-1A-interacting protein 2 (Homo sapiens) (UniProt Q8NFQ8); assay: small molecules binding lysate-expressed LULL1 – cell lysate, human LULL1 lysate, 635/667 nm fluorescence, primary screen (AID 1092); conditions: small-molecule microarray, hLULL1 lysate binding, 635 nm fluorescence; higher = more signal;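 further: probe is lysate of COS7 cells overexpressing human LULL1; score merges per-feature 667 nm fluorescence with signal-to-noise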
# [16] = optical density change of DRC41 E. coli – strain DRC41, OD650, 24 h, E. coli filamentation project, primary screen (AID 1093);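 further: MC1000 strain lacking acrAB efflux and sulA so SOS filamentation is blocked; test concentration not given here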; conditions: E. coli DRC41 growth, higher = more signal, called active from +8 up or from −8 down
# [17] = probe aLefty2 binding to arrayed compounds – biochemical, biotinylated probe, 635/667 nm fluorescence, primary screen (AID 1094); conditions: small-molecule microarray, higher = more signal;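 further: score merges spot fluorescence near 667 nm with spot signal-to-noise ratio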
# [18] = test system: Noggin (protein binding on small-molecule microarray); assay: small molecules binding Noggin protein – biochemical, 635/667 nm fluorescence, primary screen (AID 1095); conditions: 635 nm fluorescence, higher = more signal;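 further: score merges 667 nm feature fluorescence with signal to noise over triplicate slides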
# [19] = target: Neurogenic locus notch homolog protein 3 (Homo sapiens) (UniProt Q9UM47); assay: small molecules binding NOTCH3 protein – biochemical, 635/667 nm fluorescence, primary screen (AID 1096); conditions: small-molecule microarray, 635 nm fluorescence, higher = more signal
# [20] = probe aEGFR binding to arrayed compounds – biochemical, biotinylated probe, 635/667 nm fluorescence, primary screen (AID 1097); conditions: small-molecule microarray, higher = more signal;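 further: probe is a biotinylated anti-EGFR antibody binding compounds printed on slides; score combines fluorescence near 667 nm and signal to noise of each spot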
# Chain of Neurogenic locus notch homolog protein 3 (Homo sapiens) (Q9UM47 whole entry, looked up): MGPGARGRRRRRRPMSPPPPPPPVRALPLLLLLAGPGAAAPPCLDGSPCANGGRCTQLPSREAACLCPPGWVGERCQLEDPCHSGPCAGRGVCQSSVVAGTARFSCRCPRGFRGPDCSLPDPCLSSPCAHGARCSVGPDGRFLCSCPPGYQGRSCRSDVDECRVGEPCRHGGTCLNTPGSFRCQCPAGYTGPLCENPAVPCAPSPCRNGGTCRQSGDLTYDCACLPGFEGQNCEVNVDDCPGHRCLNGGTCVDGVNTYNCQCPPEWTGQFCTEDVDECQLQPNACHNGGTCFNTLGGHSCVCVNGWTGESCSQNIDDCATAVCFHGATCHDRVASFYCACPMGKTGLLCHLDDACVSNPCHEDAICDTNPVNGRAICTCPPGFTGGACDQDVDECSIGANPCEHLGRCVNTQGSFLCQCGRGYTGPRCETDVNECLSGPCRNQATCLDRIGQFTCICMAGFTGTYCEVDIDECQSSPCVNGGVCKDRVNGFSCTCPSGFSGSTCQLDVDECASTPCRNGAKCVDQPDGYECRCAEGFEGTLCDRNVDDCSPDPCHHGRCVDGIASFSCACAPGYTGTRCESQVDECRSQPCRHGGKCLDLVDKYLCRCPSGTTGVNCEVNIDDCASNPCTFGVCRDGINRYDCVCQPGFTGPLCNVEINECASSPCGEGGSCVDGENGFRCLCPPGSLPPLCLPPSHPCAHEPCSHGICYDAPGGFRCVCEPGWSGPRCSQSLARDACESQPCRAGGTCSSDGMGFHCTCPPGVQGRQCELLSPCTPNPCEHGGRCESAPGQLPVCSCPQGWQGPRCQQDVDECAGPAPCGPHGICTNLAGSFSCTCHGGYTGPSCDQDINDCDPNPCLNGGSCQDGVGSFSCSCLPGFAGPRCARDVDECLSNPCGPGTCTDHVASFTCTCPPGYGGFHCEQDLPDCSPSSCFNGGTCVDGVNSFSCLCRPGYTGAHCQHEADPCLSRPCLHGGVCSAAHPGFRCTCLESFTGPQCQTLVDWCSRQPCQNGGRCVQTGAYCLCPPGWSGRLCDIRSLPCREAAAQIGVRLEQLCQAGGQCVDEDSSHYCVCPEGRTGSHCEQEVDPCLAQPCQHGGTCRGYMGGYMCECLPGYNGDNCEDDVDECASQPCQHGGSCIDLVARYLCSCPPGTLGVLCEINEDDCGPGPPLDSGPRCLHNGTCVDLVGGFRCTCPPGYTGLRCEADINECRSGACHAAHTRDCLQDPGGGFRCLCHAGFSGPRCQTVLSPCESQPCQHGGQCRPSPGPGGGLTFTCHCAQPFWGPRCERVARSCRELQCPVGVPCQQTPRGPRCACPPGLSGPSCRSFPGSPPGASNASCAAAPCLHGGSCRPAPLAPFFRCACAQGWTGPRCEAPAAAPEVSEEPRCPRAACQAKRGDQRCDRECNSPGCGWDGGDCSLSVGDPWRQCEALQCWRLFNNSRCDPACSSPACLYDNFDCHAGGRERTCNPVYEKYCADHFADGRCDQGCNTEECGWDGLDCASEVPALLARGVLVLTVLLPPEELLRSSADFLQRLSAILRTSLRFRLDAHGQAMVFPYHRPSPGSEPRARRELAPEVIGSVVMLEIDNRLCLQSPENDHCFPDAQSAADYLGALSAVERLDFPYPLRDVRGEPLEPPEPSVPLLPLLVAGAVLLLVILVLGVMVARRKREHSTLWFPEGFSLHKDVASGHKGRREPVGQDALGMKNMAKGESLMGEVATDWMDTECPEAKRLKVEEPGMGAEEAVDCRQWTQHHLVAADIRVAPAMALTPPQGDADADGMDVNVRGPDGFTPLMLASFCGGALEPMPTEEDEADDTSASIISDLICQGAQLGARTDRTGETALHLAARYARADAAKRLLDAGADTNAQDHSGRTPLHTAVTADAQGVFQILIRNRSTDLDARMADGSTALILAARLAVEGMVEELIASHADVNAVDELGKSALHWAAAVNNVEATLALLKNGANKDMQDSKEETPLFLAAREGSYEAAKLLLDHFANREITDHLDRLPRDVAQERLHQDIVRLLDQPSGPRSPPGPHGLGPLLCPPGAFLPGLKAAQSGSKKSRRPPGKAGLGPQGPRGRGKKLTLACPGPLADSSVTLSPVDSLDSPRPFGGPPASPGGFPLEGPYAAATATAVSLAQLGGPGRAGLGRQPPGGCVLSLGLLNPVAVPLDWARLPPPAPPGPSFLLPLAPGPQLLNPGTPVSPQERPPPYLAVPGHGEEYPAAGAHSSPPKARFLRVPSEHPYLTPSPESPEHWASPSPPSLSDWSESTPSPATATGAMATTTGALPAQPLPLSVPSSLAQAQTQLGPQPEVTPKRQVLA
# Chain of Torsin-1A-interacting protein 2 (Homo sapiens) (Q8NFQ8 whole entry, looked up): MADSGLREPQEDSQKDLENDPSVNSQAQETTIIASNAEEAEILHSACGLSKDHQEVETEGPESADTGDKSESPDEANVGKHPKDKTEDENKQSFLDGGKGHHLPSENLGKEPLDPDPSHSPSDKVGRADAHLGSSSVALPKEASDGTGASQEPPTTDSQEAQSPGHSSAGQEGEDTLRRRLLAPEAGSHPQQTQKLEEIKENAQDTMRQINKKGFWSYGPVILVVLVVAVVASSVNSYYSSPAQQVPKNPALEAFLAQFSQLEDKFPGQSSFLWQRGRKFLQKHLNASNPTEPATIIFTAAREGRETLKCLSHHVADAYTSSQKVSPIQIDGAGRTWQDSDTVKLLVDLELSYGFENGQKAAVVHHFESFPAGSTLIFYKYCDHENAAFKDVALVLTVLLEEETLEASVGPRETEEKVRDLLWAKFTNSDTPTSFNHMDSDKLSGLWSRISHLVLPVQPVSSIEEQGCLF
# Chain of Pro-neuregulin-1, membrane-bound isoform (Homo sapiens) (Q02297 whole entry, looked up, the tested form may be a part, canonical isoform): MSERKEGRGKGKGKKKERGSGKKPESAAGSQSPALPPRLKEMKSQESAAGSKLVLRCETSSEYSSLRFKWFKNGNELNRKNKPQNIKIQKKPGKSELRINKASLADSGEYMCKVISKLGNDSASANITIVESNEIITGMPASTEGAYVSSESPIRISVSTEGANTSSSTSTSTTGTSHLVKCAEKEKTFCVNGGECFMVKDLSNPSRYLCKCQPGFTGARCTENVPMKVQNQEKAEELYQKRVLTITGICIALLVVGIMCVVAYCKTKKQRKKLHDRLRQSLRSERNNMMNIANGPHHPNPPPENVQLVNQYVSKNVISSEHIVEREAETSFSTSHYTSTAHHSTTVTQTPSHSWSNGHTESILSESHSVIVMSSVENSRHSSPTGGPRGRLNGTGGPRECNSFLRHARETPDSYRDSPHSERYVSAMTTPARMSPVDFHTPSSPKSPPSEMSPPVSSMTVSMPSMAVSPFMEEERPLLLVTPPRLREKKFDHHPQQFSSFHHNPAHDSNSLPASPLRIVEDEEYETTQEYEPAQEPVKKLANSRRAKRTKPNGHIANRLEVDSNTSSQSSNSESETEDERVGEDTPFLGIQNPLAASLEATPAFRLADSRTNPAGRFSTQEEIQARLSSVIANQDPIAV
SMILES,composite z-score [1],composite z-score [2],composite z-score [3],composite z-score [4],composite z-score [5],composite z-score [6],composite z-score [7],z-score [8],composite z-score [9],composite z-score [10],composite z-score [11],z-score [12],z-score [13],z-score [14],composite z-score [15],z-score [16],composite z-score [17],composite z-score [18],composite z-score [19],composite z-score [20]
C=CCNC(=O)[C@H]1[C@@H]2C(=O)O[C@@H](c3ccccc3)[C@@H](c3ccccc3)N2[C@@H](c2ccc(OCCO)cc2)[C@]12C(=O)Nc1ccc(C#CC3=CCCCC3)cc12,-0.299,0.218,0.0703,0.498,1.05,0.688,1.29,-0.254 (inactive),0.233,-0.216,1.55,2.28 (inactive),1.46 (inactive),4.72 (inactive),2.89,1.53 (inactive),-0.109,0.673,1.15,-0.147
O=C(NCc1ccccc1)[C@@]1(Cc2ccccc2)N=C(c2ccc(OCCCO)cc2)O[C@H]1c1ccccc1,0.398,1.92,0.0557,0.177,1.56,1.76,1.05,-2.23 (inactive),1.07,-0.201,0.982,0.46 (inactive),-0.666 (inactive),23.2 (active),3.39,0.842 (inactive),0.126,-0.595,0.642,0.0357
O=C1C[C@]2(c3ccc([N+](=O)[O-])cc3)C(=O)N(CCN3CCOCC3)c3cc(CO)ccc3[C@H]2N1C1CCCCC1,0.526,-0.808,-0.162,-0.212,-0.309,1.37,-0.251,-1.88 (inactive),0.105,-0.121,1.47,-0.87 (inactive),0.0365 (inactive),-1.6 (inactive),1.1,0.668 (inactive),-0.0668,-0.283,-0.188,-0.112
COc1cc(OC)c(C(O)C2C=CC3C(=O)NC(=O)C3N2Nc2ccc(Cl)cc2Cl)cc1Br (stereo not given),0.379,-0.0156,0.19,0.141,1.61,1.9,1.11,0.809 (inactive),1.58,-0.199,0.743,-18.8 (active),0.109 (inactive),-0.55 (inactive),3.34,-1.99 (inactive),0.277,-0.48,0.541,0.0009
C#CCN(Cc1ccccc1Br)C(/C=C/c1ccccc1)CO (stereo not given),0.389,0.0837,-0.148,0.0126,-0.619,-0.17,-0.131,-1.83 (inactive),-0.481,-0.236,-0.69,-2.9 (inactive),-19.4 (active),0.934 (inactive),0.123,0.556 (inactive),-0.144,-0.193,-0.598,-0.277
C[C@@H]1ON(c2cccc(C(=O)OC(C)(C)C)c2)[C@H](c2ccc(Br)cc2)[C@H]1C(=O)N1C(=O)OC[C@H]1Cc1ccccc1,-0.532,0.351,-0.031,0.511,1.37,0.457,0.958,-0.295 (inactive),0.625,0.245,1.54,0.912 (inactive),1.38 (inactive),0.528 (inactive),1.5,-0.448 (inactive),-0.0408,0.57,1.12,-0.0039
COc1ccc(C#Cc2ccc3c(c2)[C@]2(C(=O)N3)[C@H](c3ccccc3OCCO)N3[C@H](c4ccccc4)[C@H](c4ccccc4)OC(=O)[C@H]3[C@@H]2C(=O)O)cc1,-0.377,0.424,0.0406,1.16,1.34,1.74,1.28,-0.0646 (inactive),0.336,0.132,1.54,3.22 (inactive),1.13 (inactive),0.629 (inactive),3.09,0.0706 (inactive),0.111,1.11,1.03,0.122
CN1C(=O)C2C=CC(C(O)Cc3ccccc3)N(Nc3ccccc3)C2C1=O (stereo not given),0.0217,-0.576,-0.116,0.294,1.21,1.38,1.13,0.84 (inactive),0.0791,-0.236,0.0459,0.398 (inactive),0.0113 (inactive),-0.0322 (inactive),3.43,-1.05 (inactive),0.126,0.129,0.297,-0.071
[N-]=[N+]=Nc1ccccc1C[C@@]1(C(=O)NCCN2CCOCC2)N=C(c2ccc(OCCCO)cc2)O[C@@H]1c1ccccc1,0.234,0.205,0.146,0.409,1.59,1.6,1.24,-1.23 (inactive),1.01,-0.286,1.55,-2.58 (inactive),-4.77 (inactive),-1.77 (inactive),3.27,1.26 (inactive),-0.0673,0.748,1.08,0.0371
OC([C@@H]1CC(c2ccccc2)=NO1)[C@H]1CC(c2ccccc2)=NO1 (stereo not given in full),0.0787,-0.141,-0.0634,0.287,0.178,-0.0896,0.563,0.364 (inactive),0.227,0.0024,-0.629,0.784 (inactive),-0.786 (inactive),1.55 (inactive),0.299,2.52 (inactive),-0.0748,0.281,-0.158,0.0655
